Screening results from PubChem.
TDP1 cell noCPT – qHTS for Inhibitors of human tyrosyl-DNA phosphodiesterase 1 (TDP1): qHTS in cells in absence of CPT; DT40 Tdp1-/- hTDP1 cells, no CPT, ATP luminescence, 48 h; Potency, µM (highest dose often 46.2 µM), inactives show at the top dose activity change, negative = growth inhibition, most hits filed as inhibitors; actives 15% (n = 420,000); also: potency is read from the fitted curve at half-maximal effect; % is scaled to controls: 0 for no effect and ±100 for the full control effect; nearly all actives have a fitted effect of over 55% in size
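Luminescent ATP content (CellTiter-Glo) served as the growth readout. Knockout chicken DT40 cells expressing human TDP1 were exposed to compounds without camptothecin for a minimum 48 hr at 37 °C.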
SW480 rereplic – inducers of DNA re-replication in SW480 colon cancer cells | SW480 DNA re-replication, Hoechst DNA content imaging, 48 h | Potency, µM (doses to about 46.1 µM), without a hit: top-dose re-replication activation, most hits filed as activators | actives 1.8% (n = 340,000) | AID 624297; also: potency is read from the fitted curve at half-maximal effect; % of control where 0% means no effect; nearly all actives have a fitted effect of over 55% in size
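Per well, 250 cells were exposed to pinned compound for 48 hr. Nuclear DNA was visualised with Hoechst (40 min, 37 C) and total object intensity recorded by fluorescence scanning.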
TDP1 cell CPT – DT40-hTDP1 cell growth loss with CPT; chicken DT40 Tdp1-/-;hTDP1 cells + 20 nM CPT, ATP luminescence, 48 h; Potency, µM (titrated, usually from 46.2 µM), without a hit: at the highest dose activity change, negative = growth inhibition, most hits filed as inhibitors; actives 12% (n = 420,000); AID 686979; also: potency is read from the fitted curve at half-maximal effect; % is scaled to controls: 0 for no effect and ±100 for the full control effect; nearly all actives have a fitted effect of over 55% in size
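Chicken DT40 Tdp1-/- cells complemented with human TDP1, 400 cells/well, exposed to compounds plus 20 nM camptothecin for at least 48 h at 37 C; viability read as ATP content by CellTiter-Glo luminescence.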
IL1B secr inh – inhibitors of inflammasome signaling (IL-1 beta secretion). THP-1 LPS/ATP IL-1B secretion, AlphaLISA, 16 h; active compounds read low. activity change, % at 57.5 µM. actives 4.7% (n = 360,000). AID 743279; in the data active = activity change below about -50%; inconclusive = mostly about -30% to -49%; also: % is scaled to controls: 0 for no effect and ±100 for the full control effect
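Secreted IL-1B measured by AlphaLISA bead assay after 16 h compound exposure of THP-1 cells; compounds (final up to 57.5 uM) added 1 h before LPS (250 ng/mL) and ATP (1.25 mM) stimulation; lower signal means less secretion.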
MCF10A rereplic – inducers of DNA re-replication in MCF 10A breast cells. MCF 10A DNA re-replication, Hoechst nuclear intensity, 48 h. Potency, µM (titrated, usually from 46.1 µM), for inactives: at the highest dose activity, positive = re-replication, most hits filed as activators. actives 2.9% (n = 350,000). AID 624296; also: potency is read from the fitted curve at half-maximal effect; % of control where 0% means no effect; nearly all actives have a fitted effect of over 50% in size
BCR signal inh – chronic active BCR signaling inhibition; ABC-DLBCL IkBa-CBG/CBR reporter, luminescence ratio, 4 h; Potency, µM (highest dose often 46.1 µM), inactives show at the highest dose activity change, negative = inhibition, usual class: inhibitors; actives 0.05% (n = 340,000); active = well fitted inhibition curve with a large enough effect in the signal ratio, with a control signal flat, not every such curve was filed as active; inconclusive = small, poorly fitted or top-dose-only effect, or effect the other way, or a change in a side signal; the % refers to the signal ratio;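 also: potency is read from the fitted curve at half-maximal effect; plate controls were basal doxycycline-induced cells for no effect and cells given 10 µM MG132 for full effect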
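TMD8 ABC-DLBCL cells carrying doxycycline-inducible green luciferase fused to IkappaBalpha plus unfused red luciferase were exposed to compounds (up to 46 uM) for 4 hrs at 37C. Activity came from the overlap-corrected green/red luminescence ratio.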
The depositor's hits bear a star; i = inactive; ? = inconclusive; . = no result given; [ ] = another dose, or the depositor's remark. Only some compounds are listed: those with a hit (about 19% of all), similar ones and a draw of the others. Unless noted, calls follow the shape of the dose curve; as a rule, active = well fitted curve in the direction sought with a large enough effect; inconclusive = small, poorly fitted or top-dose-only effect, or another doubt; inactive = no such curve, though single readings can be large; an effect the other way counts as inactive or inconclusive.

SMILES | TDP1 cell noCPT | SW480 rereplic | TDP1 cell CPT | IL1B secr inh | MCF10A rereplic | BCR signal inh
COc1ccc2[nH]c3c(c2c1)CCN1C(=O)C(CC(=O)NC/C=C(\C)CCC=C(C)C)C[C@H](C(=O)N(C(C)C)C(C)C)[C@@]31C (stereo partly drawn) | 18.4µM* | ? | ? | -64.0* | 14.6µM* | 0.1%
Cc1cc(C)n(-c2nc3ccccc3nc2Nc2ccc(Cl)cc2Cl)n1 | -26.8% | . | -0.3% | . | . | .
CC1(C)CC(=O)C=C(c2n[nH]nc2-c2ccc(F)c(F)c2)C1 | -26.5% | . | -12.7% | 10.4 | . | .
CCn1c(CN2CCOCC2)nnc1SCC(=O)Nc1cccc(C)c1 | -1.2% | -28.7% | 0.7% | i | -5.7% | 3.7%
COc1ccccc1CNC(=O)C(=O)NCC(c1ccco1)S(=O)(=O)c1ccc(C)cc1 (stereo not drawn) | ? | . | ? | . | . | 1.4%
CCC1=Nc2cc(C(=O)NCCN3CCOCC3)ccc2Sc2ccc(Br)cc21 | 1.2% | 0.7% | -24.6% | -3.8 | -0.7% | 1.5%
Nc1nc(=O)n(C2CC(O)C(CO)O2)cc1F (stereo not drawn) | ? | ? | ? | 18.3 | 13.1% | .
COc1ccc(CN(C)C(=O)COC(=O)c2cnc(Cl)c(Cl)c2)cc1 | -4.7% | -7.0% | 3.4% | -98.8* | 0.1% | 1.7%
COC(=O)c1ccc(NC(=O)CSc2cn(CC(=O)N3CCCCC3)c3ccccc23)cc1 | ? | . | 20.6µM* | . | . | .
Cc1nn(C)c2c1c(C(F)(F)F)cc(=O)n2C(C)C(=O)NCCc1ccc(Cl)cc1 (stereo not drawn) | ? | . | 14.6µM* | . | . | .
COc1ccccc1NC(=O)C(C)Sc1nnc2ccc3ccccc3n12 (stereo not drawn) | ? | . | 20.6µM* | . | . | .
Cc1cccc2cc(CN(CCCN(C)C)C(=S)NCCc3ccccc3)c(=O)[nH]c12 | 16.4µM* | 3.5% | 20.6µM* | -50.8* | 1.0% | 0.9%
CCc1cc2c(=O)oc(-c3ccc(Br)cc3)nc2s1 | -0.7% | -5.4% | -14.9% | 11.7 | 2.7% | -7.3%
COc1cccc(Nc2nc(C(N)c3ccccc3)cs2)n1 (stereo not drawn) | 11.6µM* | . | 9.2µM* | -70.6* | . | .
COc1cc(OC)c(NC(=O)CC(C)S(=O)(=O)c2ccc3c(c2)NC(=O)CO3)cc1Cl (stereo not drawn) | -7.1% | . | 12.6% | . | . | .
CCNc1nc(NCC)n2c(SCC(=O)Nc3cccc(Cl)c3)nnc2n1 | ? | ? | ? | -16.3 | 0.3% | 4.1%
Cc1ccc(C)c(SCC(=O)OCC(=O)NCCNC(=O)COC(=O)CSc2cc(C)ccc2C)c1 | -7.2% | -21.6% | -28.5% | 17.9 | -6.2% | -1.4%
Cc1ccc(Cc2c(-c3cccc(Cl)c3)nc3c(C)cc(Br)cn23)cc1 | 20.6µM* | . | 14.6µM* | 0.0 | . | .
CC(C)CC(N)c1csc(Nc2ccc(C(=O)c3ccccc3)cc2)n1 (stereo not drawn) | 16.4µM* | . | ? | -59.2* | . | .
CCNC(=O)C1(C)CCCN(C(=O)c2cc3ccccc3s2)C1 (stereo not drawn) | -10.3% | . | 8.8% | -7.0 | . | .
CC(C)c1ccc(NC(=O)N2CCc3nc(NCc4cccc(Oc5ccccc5)c4)ncc3C2)cc1 | 16.4µM* | . | ? | -0.1 | . | .
OC(c1ccccc1)(c1nc(-c2cccc(F)c2)cs1)C(F)(F)F (stereo not drawn) | ? | . | ? | 2.6 | . | .
CCCCOC(=O)c1ccc(-c2ccc(/C=N/NC(=S)NCC)o2)cc1 | 7.31µM* | ? | 5.8µM* | 18.1 | ? | ?
CC(C)(C)c1ccc(CC(=O)N2CCC2(C)C(=O)NCc2ccc(Cl)cc2)cc1 (stereo not drawn) | 20.6µM* | . | ? | -4.6 | . | .
OCc1cnc(SCc2ccccc2)n1Cc1ccccc1 | 16.4µM* | 10.8% | ? | 16.1 | -0.3% | 2.8%
SMILES | TDP1 cell noCPT | SW480 rereplic | TDP1 cell CPT | IL1B secr inh | MCF10A rereplic | BCR signal inh
Cn1c(SCC2CCCO2)nnc1C1CCN(Cc2ccccc2O)CC1 (stereo not drawn) | -4.8% | . | 8.8%[9.04 µM] | . | . | .
CCc1nn(Cc2c(C)cc(C)cc2C)c(=O)c2cc3cc(C)ccc3n12 | 0.0% | . | -29.5% | . | . | .
O=C(N/N=C/c1ccc2c(c1)OCO2)c1cc(-c2ccncc2)nc2ccccc12 | 4.11µM* | 16.4µM* | 3.66µM* | 26.2 | 5.8µM* | -1.3%
CCn1c(SCC(=O)NCc2ccco2)nnc1-c1cccc(N(C)C)c1 | ? | . | -31.0% | . | . | .
O=C(CSC1=NCCN1)NC1CCCCCC1 | 18.4µM* | -1.8% | ? | -96.8* | ? | ?
COc1cc2c(cc1OC)C(SC)=NC(C)(C)C2 | ? | 181.1% | ? | -101.5* | -1.5% | 16.4µM*
O=C(CN1CCN(c2ccc(F)cc2)CC1)c1ccc(O)cc1O | -19.7% | ? | -11.1% | 8.2 | -4.2% | 6.7%
Cc1cccc(C)c1N=C1SC(CC(=O)Nc2c(C)cccc2C)C(=O)N1CCc1ccccn1 (stereo not drawn) | 16.4µM* | 12.1% | ? | ? | 18.7% | 0.1%
O=S(=O)(c1ccc(F)cc1)N(Cc1nc(-c2ccccc2)no1)C1CCCCC1 | 16.4µM* | . | ? | . | . | .
COc1ccc(Cn2c(=S)[nH]c3cc(OC)c(OC)cc3c2=O)cc1 | ? | 0.3% | 14.4% | -15.9 | ? | -1.5%
COc1nc(/C=C/N(C)C)c([N+](=O)[O-])c(OC)n1 | ? | -0.6% | -8.3% | 0.0 | 6.51µM* | -2.7%
C[C@H]1CN([C@@H](C)CO)C(=O)CCCn2cc(nn2)CO[C@@H]1CN(C)C(=O)Nc1ccccc1C(F)(F)F | -21.4% | . | 5.2% | 13.5 | . | .
CCOc1cc(C2NN=C(c3ccccc3)S2)ccc1OCc1ccc(F)cc1 (stereo not drawn) | ? | -0.2% | ? | 29.7 | ? | ?
N#CC(c1ccc(O)cc1)N1CCN(C(C#N)c2ccc(O)cc2)CC1 (stereo not drawn) | -17.6% | -3.6% | -15.4% | 0.0 | -9.2% | .
COc1ccc(C(=O)N2CC(=O)Nc3ccccc32)cc1S(=O)(=O)N1CCCC1 | ? | -0.5% | -0.1% | 27.2 | -12.2% | -2.8%
CCn1cc(C(=O)OCC(=O)c2cc(C)n(-c3cccc(C(F)(F)F)c3)c2C)c(=O)c2ccc(C)nc21 | ? | -52.6% | ? | -66.0* | 11.9% | 10.2%
O=C(NNc1cc(Br)c(O)c(Br)c1)c1ccccc1 | 18.4µM* | -3.0% | ? | 31.6 | ? | 5.4%
C=CCC1[C@H](C)[C@H]2[C@@H]3CC[C@@H](C3)[C@H]2CN1S(=O)(=O)c1ccc(C)cc1 (stereo partly drawn) | ? | 0.2% | 18.4µM* | 46.4 | 1.1% | 8.6%
CSc1ccc(OC2CCCCC2NS(=O)(=O)c2ccc(Cl)cc2)cc1 (stereo not drawn) | ? | 0.7% | 25.9µM* | -11.4 | ? | ?
COc1cccc(-c2cc(=O)c3cc(NC(C)=O)ccc3[nH]2)c1 | 16.4µM* | 16.4µM* | ? | 59.1 | 23.1µM* | ?
